According to the supplement of paper PMC11628255, “Interference of metal ions on the bioluminescent signal of firefly, Renilla, and NanoLuc luciferases in high-throughput screening assays” (Frontiers in Chemistry, 2024):
± gives the standard deviation of the averaged measurements.

Test system: firefly luciferase (FLuc)
Assay: residual bioluminescent signal relative to negative (DMSO) control; higher = less interference (more residual luciferase signal)
Procedure: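 Purified luciferase (FLuc 10 nM + 10 uM D-luciferin; NLuc 10 pM + 10 uM furimazine; RLuc 50 pM + 2 uM coelenterazine) in 384-well plates; metal salt pre-incubated with enzyme 10 min at RT, substrate added and luminescence read after 10 min. Signal normalised to plate DMSO negative control (% N_VALUE = x/mean neg *100); triplicate wells at 0.01, 1 and 5 mM salt.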

[1] = metal salt concentration 0.01 mM, HEPES conditions (100 mM HEPES, 5 mM MgSO4, 10 uM ATP, pH 7.5)
[2] = metal salt concentration 0.01 mM, screening conditions (0.5 mM Tris, 50 mM glycine, 0.5 mM EDTA, 5 mM MgSO4, 10 uM ATP, pH 7.6)
[3] = metal salt concentration 1 mM, HEPES conditions (100 mM HEPES, 5 mM MgSO4, 10 uM ATP, pH 7.5)
[4] = metal salt concentration 1 mM, screening conditions (0.5 mM Tris, 50 mM glycine, 0.5 mM EDTA, 5 mM MgSO4, 10 uM ATP, pH 7.6)
[5] = metal salt concentration 5 mM, HEPES conditions (100 mM HEPES, 5 mM MgSO4, 10 uM ATP, pH 7.5)
[6] = metal salt concentration 5 mM, screening conditions (0.5 mM Tris, 50 mM glycine, 0.5 mM EDTA, 5 mM MgSO4, 10 uM ATP, pH 7.6)

Compound	residual bioluminescent signal [1] [%]	residual bioluminescent signal [2] [%]	residual bioluminescent signal [3] [%]	residual bioluminescent signal [4] [%]	residual bioluminescent signal [5] [%]	residual bioluminescent signal [6] [%]
O=S(=O)([O-])[O-].[Mn+2] [manganese(II) sulfate]	85 ± 11	82.6 ± 4.7	80.6 ± 12	77.1 ± 3.5	79.4 ± 13	57.4 ± 8.1
O=S(=O)([O-])[O-].[Fe+2] [iron(II) sulfate]	10.5 ± 3.6	109 ± 9.9	1.09 ± 0.23	0.237 ± 0.14	1.22	0.237 ± 0.21
CC#N.CC#N.CC#N.CC#N.F[B-](F)(F)F.[Cu+] [tetrakis(acetonitrile)copper(I) tetrafluoroborate]	0.543 ± 0.23	115 ± 2.9	0.407	0.474 ± 0.16	0.679 ± 0.47	0.422 ± 0.36
[Cl][Fe][Cl] [iron(II) chloride]	28.9 ± 6.8	108 ± 1.6	1.76 ± 0.23	0.343 ± 0.046	0.814 ± 0.7	0.369 ± 0.091
